Results published in PubChem BioAssay (NCATS).
Where “and” joins values, the source holds several entries; their conditions need not be identical. Equal values may be shown once. Results filed as inconclusive are left out. Calls of active or inactive are those of the source. Unless noted, calls come from the whole dose curve; as a rule, active = well fitted curve in the direction sought with a large enough effect; inconclusive = small, poorly fitted or top-dose-only effect, or another doubt; inactive = no such curve, though single readings can be large; an effect the other way counts as inactive or inconclusive.

What was measured:
[1] = Primary qHTS for inhibitors of nuclear receptor binding SET domain protein 2 (NSD2) in an isogenic RCH-ACV NSD2 p.E1099K mutant (9B) (AID 1645876); note: nearly all actives have a fitted effect of over 70% in size; note: potency is the fitted concentration of half-maximal effect
[2] = Primary qHTS for inhibitors of nuclear receptor binding SET domain protein 2 (NSD2) in an RCH-ACV wild type WT cells (2C) (AID 1645877); note: nearly all actives have a fitted effect of over 70% in size; note: potency is the fitted concentration of half-maximal effect
[3] = molecular target: Catechol O-methyltransferase (Homo sapiens) (UniProt P21964); assay: Confirmatory Screen for Target Class Profiling of Small Molecule Inhibitors of Methyltransferases (AID 1745852; calls by dose curve; note: potency is the fitted concentration of half-maximal effect; for activity change, negative = inhibition: % is set by controls: 0 for no effect and ±100 for the full control effect); conditions: MTase-Glo luminescence, SAH detection, recombinant enzyme; measured here: COMT max response; stronger effect = lower value
[4] = molecular target: Guanidinoacetate N-methyltransferase (Homo sapiens) (UniProt Q14353); assay: as above; conditions: activity change, negative = inhibition: at 57.3 µM (top of the series) unless noted
[5] = molecular target: Nicotinamide N-methyltransferase (Homo sapiens) (UniProt P40261); assay: as above; conditions: MTase-Glo luminescence, SAH detection, recombinant enzyme; measured here: NNMT max response; stronger effect = lower value
[6] = molecular target: Phenylethanolamine N-methyltransferase (Homo sapiens) (UniProt P11086); assay: as above; conditions: MTase-Glo luminescence, SAH detection, recombinant enzyme; measured here: PNMT max response; stronger effect = lower value
[7] = molecular target: Rap guanine nucleotide exchange factor 3 (Homo sapiens) (UniProt O95398); assay: Confirmatory qHTS for antagonist of cAMP-regulated guanine nucleotide exchange factor 3 (EPAC1) (AID 1645880); note: potency is the fitted concentration of half-maximal effect; nearly all actives have a fitted effect of over 55% in size
In short: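 Nucleotide exchange uses 100 nM EPAC1, 250 nM RAP1B-BODIPY-GDP and 50 uM GDP, with compounds in a concentration-titration series. After 5 min at room temperature, fluorescence (480 nm ex/540 nm em) is read every 5 min for 30 min. Data are normalized to control ATA and DMSO.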

[8] = molecular target: Rap guanine nucleotide exchange factor 3 (Homo sapiens) (UniProt O95398); assay: Confirmatory qHTS for agonist of cAMP-regulated guanine nucleotide exchange factor 3 (EPAC1) (AID 1645881);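 note: EPAC1 catalysed release of BODIPY-GDP from Rap1B seen as fluorescence loss; 100% = effect of cAMP agonist control; nearly all actives have a fitted effect of over 75% in size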
[9] = molecular target: Rap guanine nucleotide exchange factor 4 (Homo sapiens) (UniProt Q8WZA2); assay: Confirmatory qHTS for antagonist of cAMP-regulated guanine nucleotide exchange factor 4 (EPAC2) (AID 1645885); note: potency is the fitted concentration of half-maximal effect; nearly all actives have a fitted effect of over 25% in size
[10] = molecular target: Rap guanine nucleotide exchange factor 3 (Homo sapiens) (UniProt O95398); assay: Counterscreen qHTS for antagonist of cAMP-regulated guanine nucleotide exchange factor 3 (EPAC1) (AID 1645888);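 note: fluorescence loss as bound BODIPY-GDP is released from Rap1B; % of control where 0% means no effect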
In short: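 Rap1B–BODIPY-GDP (250 nM) with 50 uM GDP; compounds pin-transferred to 9.74 nM–152 uM final (activator) or from 7.32 nM upwards (inhibitor). Fluorescence Ex/Em 480/540 nm read at 5 and 30 min, then after adding cAMP or buffer, at room temperature.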

Sequence of Rap guanine nucleotide exchange factor 3 (Homo sapiens) (O95398 whole entry, looked up): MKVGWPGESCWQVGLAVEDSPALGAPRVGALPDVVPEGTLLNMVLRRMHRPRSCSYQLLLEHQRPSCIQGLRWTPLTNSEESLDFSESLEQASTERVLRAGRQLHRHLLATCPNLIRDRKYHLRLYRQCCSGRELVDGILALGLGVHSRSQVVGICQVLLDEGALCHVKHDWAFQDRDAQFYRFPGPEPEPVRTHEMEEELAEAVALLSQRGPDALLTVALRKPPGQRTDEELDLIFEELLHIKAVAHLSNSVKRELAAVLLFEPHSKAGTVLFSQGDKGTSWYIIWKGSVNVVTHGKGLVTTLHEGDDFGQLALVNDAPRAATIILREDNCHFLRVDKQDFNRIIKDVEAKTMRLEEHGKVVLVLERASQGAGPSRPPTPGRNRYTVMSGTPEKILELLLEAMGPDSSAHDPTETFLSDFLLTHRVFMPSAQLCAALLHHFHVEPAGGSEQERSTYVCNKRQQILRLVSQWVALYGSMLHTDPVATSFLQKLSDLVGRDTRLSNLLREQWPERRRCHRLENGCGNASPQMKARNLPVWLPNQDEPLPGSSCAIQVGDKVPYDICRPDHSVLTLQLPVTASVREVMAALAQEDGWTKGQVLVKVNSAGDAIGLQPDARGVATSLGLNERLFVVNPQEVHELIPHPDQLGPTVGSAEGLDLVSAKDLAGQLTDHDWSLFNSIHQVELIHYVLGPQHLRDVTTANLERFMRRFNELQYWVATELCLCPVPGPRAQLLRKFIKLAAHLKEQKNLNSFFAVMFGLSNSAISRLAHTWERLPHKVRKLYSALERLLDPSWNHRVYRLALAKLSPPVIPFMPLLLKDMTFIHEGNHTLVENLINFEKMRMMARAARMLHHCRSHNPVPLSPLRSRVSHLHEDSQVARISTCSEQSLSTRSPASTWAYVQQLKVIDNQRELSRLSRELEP
Sequence of Nicotinamide N-methyltransferase (Homo sapiens) (P40261 whole entry, looked up): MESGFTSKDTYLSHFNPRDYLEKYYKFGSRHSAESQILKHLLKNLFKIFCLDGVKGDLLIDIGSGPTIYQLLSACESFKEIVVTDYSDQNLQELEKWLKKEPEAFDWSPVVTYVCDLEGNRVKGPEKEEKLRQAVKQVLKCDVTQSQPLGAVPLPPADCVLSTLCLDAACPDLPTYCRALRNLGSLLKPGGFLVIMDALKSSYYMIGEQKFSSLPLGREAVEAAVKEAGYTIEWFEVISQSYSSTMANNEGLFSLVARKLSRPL
Sequence of Phenylethanolamine N-methyltransferase (Homo sapiens) (P11086 whole entry, looked up): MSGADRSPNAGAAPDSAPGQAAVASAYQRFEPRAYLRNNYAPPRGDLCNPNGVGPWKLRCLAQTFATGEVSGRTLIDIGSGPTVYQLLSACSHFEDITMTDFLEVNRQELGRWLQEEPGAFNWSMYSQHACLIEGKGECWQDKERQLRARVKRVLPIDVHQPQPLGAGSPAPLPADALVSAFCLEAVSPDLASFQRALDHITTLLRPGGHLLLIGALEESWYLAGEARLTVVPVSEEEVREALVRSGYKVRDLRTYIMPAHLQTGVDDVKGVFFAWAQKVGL
Sequence of Catechol O-methyltransferase (Homo sapiens) (P21964 whole entry, looked up): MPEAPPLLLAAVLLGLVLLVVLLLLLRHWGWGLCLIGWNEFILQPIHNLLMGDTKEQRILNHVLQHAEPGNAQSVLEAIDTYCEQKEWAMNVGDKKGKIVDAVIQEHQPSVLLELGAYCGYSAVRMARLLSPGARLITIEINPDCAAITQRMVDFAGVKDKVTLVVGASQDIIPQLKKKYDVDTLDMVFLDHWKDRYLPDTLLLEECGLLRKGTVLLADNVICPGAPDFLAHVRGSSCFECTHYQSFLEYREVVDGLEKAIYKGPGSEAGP
Sequence of Rap guanine nucleotide exchange factor 4 (Homo sapiens) (Q8WZA2 whole entry, looked up): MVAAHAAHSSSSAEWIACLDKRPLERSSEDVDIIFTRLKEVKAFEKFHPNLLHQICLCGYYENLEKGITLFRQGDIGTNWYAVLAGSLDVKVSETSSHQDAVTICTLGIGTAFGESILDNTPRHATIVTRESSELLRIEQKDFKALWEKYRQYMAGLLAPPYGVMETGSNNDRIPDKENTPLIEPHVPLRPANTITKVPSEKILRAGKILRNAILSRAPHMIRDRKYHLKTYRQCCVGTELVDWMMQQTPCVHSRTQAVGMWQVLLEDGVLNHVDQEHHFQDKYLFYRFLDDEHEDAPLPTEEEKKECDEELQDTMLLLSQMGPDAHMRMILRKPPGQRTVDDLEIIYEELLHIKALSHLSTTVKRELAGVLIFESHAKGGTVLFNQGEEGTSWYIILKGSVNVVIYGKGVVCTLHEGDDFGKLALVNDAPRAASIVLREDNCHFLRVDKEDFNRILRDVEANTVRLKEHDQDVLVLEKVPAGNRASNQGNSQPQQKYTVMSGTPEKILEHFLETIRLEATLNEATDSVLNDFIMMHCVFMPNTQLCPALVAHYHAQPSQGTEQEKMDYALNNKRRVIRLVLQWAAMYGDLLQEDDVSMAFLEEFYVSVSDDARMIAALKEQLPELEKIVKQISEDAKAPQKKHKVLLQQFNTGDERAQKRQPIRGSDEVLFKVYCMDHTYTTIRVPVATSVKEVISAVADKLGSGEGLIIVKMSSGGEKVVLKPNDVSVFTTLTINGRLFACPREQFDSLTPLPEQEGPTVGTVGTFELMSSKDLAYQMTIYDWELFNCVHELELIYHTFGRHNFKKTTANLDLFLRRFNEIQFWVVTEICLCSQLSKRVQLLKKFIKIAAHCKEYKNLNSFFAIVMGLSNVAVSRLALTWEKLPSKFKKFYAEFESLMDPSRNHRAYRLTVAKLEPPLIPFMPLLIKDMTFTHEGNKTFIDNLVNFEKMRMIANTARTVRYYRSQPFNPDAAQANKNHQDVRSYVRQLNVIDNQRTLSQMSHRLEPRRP

COc1cc2c(NC3CCN(C(C)C)CC3)nc(N3CCC(F)(F)CC3)nc2cc1OCCCN1CCCC1
Potency [1]: 20.5 µM (active) | Potency [2]: 11.5 µM (active) | activity [3]: -11.2% | activity change, negative = inhibition [4]: -0.0366% | activity [5]: -8.4% | activity [6]: -0.61%

O=C1Cc2c([nH]c3ccc(Br)cc23)-c2ncccc2N1
Potency [1]: 2.9 µM (active) | Potency [2]: 2.58 µM (active) | activity [3]: -8.4% | activity change, negative = inhibition [4]: -5.35% | activity [5]: -15.4% | activity [6]: -7.69%

CC[C@H]1CN(c2nc(N)c(C(N)=O)nc2Cl)CCN1C1CCN(Cc2ccc(Cl)cc2)CC1
Potency [1]: inactive | Potency [2]: inactive | activity [3]: -6.83% | activity change, negative = inhibition [4]: -2.17% [at 29.8 µM] | activity [5]: -61.1% | activity [6]: -5.17%

C=C1C(=O)OC2/C=C(/C)C3=CC(=O)C(C)(CC(OC(=O)/C(C)=C/COC(C)=O)C12)O3 (stereo not drawn)
Potency [1]: 1.12 µM (active) | Potency [2]: 0.399 µM (active) | activity [3]: -88.1% | activity change, negative = inhibition [4]: 0.139% [at 29.8 µM] | activity [5]: 0.146% | activity [6]: -3.18%

O=c1cc(OCc2ccc(F)cc2)ccn1-c1ccc(OCCN2CCCC2)cc1
Potency [1]: 23 µM (active) | Potency [2]: 8.17 µM (active)

C=C1C(=O)O[C@@H]2[C@H]3C(C)=CC(=O)C3=C(C)CC[C@@H]12
Potency [1]: 2.9 µM (active) | Potency [2]: 2.05 µM (active)

COc1cc(CCO)ccc1O[C@@H]1O[C@H](CO)[C@@H](O)[C@H](O)[C@H]1O
Potency [1]: inactive | Potency [2]: inactive

Cc1[nH]c2ccccc2c1CCNCc1ccc(/C=C/C(=O)NO)cc1
Potency [1]: 18.3 nM (active) and 52.5 nM (active) | Potency [2]: 18.3 nM (active) and 52.5 nM (active) | activity [3]: 16.3% | activity change, negative = inhibition [4]: -2.13% | activity [5]: -6% | activity [6]: -2.09%

O=C(O)CSc1cc(NS(=O)(=O)c2ccc(Br)cc2)c2ccccc2c1O
Potency [1]: 7.28 µM (active) | Potency [2]: 4.09 µM (active) | Potency [7]: 84.9 µM (active) | outcome [8]: inactive | Potency [9]: 47.8 µM (active) | outcome [10]: inactive

C=C1C(=O)OC2C(OC(=O)C=C(C)C)C(C)=C3C(=O)C=C(C)C3C(O)C12 (stereo not drawn)
Potency [1]: 10.1 µM (active) | Potency [2]: 3.19 µM (active) | activity [3]: -65.9% | activity change, negative = inhibition [4]: -0.769% | activity [5]: 2.7% | activity [6]: 4.72%

CCOc1cc(C(C)(C)C)ccc1C1=NC(C)(c2ccc(Cl)cc2)C(C)(c2ccc(Cl)cc2)N1C(=O)N1CCN(CCCS(C)(=O)=O)CC1 (stereo not drawn)
Potency [1]: 0.817 µM (active) | Potency [2]: 0.258 µM (active)

CCC(=O)N1CCOc2c(cc(-c3ccc(OC)c(OC)c3)cc2OC[C@H]2CCCN(C)C2)C1
Potency [1]: 8.17 µM (active) | Potency [2]: 7.28 µM (active) | activity [3]: -13.1% | activity change, negative = inhibition [4]: -8.77% | activity [5]: -10.5% | activity [6]: -9.1%

Cc1nnc(C[C@@H]2C=C(c3ccc(Cl)cc3)c3ccccc3-n3c(C)nnc32)o1
Potency [1]: 0.332 µM (active) | Potency [2]: 0.296 µM (active) | activity [3]: -1.31% | Potency [4]: inactive | activity [5]: -21% | activity [6]: 3.69%

C=C1[C@@H](OC(C)=O)CC[C@@]2(C)[C@@H](OC(C)=O)[C@H](OC(C)=O)C3=C(C)C[C@H](OC(=O)C(C)CC)[C@@H]([C@@H](OC(C)=O)[C@H]12)C3(C)C (stereo partly drawn)
Potency [1]: 1.21 µM (active) | Potency [2]: 1.21 µM (active)

CC[N+]1(C/C2=C/CCCCCC2)CCC(NC(=O)C2c3cc(Cl)ccc3Oc3ccc(Cl)cc32)CC1 (stereo not drawn)
Potency [1]: 23 µM (active) | Potency [2]: 18.3 µM (active) | activity [3]: -37.4% | activity change, negative = inhibition [4]: 0% | activity [5]: -28% | activity [6]: -2.38%

C[C@H](Oc1cc(-c2cnn(C3CCNCC3)c2)cnc1N)c1c(Cl)ccc(F)c1Cl
Potency [1]: 11.5 µM (active) | Potency [2]: 12.9 µM (active) | activity [3]: -64.7% | Potency [4]: 27.1 µM (active) | activity [5]: -75.2% | activity [6]: -61.8%

COc1ccc(CCc2nc3c(C)c(-c4c(C)noc4C)c(C)cc3n2CCN2CCOCC2)cc1
Potency [1]: 18.3 µM (active) | Potency [2]: 18.3 µM (active) | activity [3]: 6.34% | activity change, negative = inhibition [4]: 5.22% | activity [5]: -28% | activity [6]: 1.27%

COC(=O)C1=CO[C@@H](O[C@@H]2O[C@H](CO)[C@@H](O)[C@H](O)[C@H]2O)[C@H]2[C@@H]1C=C[C@]21C=C([C@H](C)OC(=O)/C=C/c2ccc(O)cc2)C(=O)O1
Potency [1]: 0.383 µM (active) | Potency [2]: 0.483 µM (active)

NC(=O)c1ccccc1Nc1ccnc(Nc2cccc(O)c2)n1
Potency [1]: 0.742 µM (active) | Potency [2]: 0.833 µM (active) | activity [3]: -4.04% | activity change, negative = inhibition [4]: 1.25% | activity [5]: -41.1% | activity [6]: -7.27%

Nc1nc(Nc2ccc3c(c2)CCC(N2CCCC2)CC3)nn1-c1cc2c(nn1)-c1ccccc1CCC2 (stereo not drawn)
Potency [1]: 1.63 µM (active) | Potency [2]: 1.45 µM (active)

C=CC(=O)Nc1ccc(CN2C(=O)N(c3cc(OC)cc(OC)c3)Cc3cnc(Nc4ccc(N5CCN(C)CC5)cc4)nc32)cc1
Potency [1]: 1.46 µM (active) | Potency [2]: 0.817 µM (active) | activity [3]: -18.9% | activity change, negative = inhibition [4]: -0.849% | activity [5]: -1.46% | activity [6]: -2.5%
